The full list was thinned out, with hits kept by preference.
Tgondii IFNg = T. gondii growth inhibition with IFN-gamma, primary screen, cell-based; Toxoplasma gondii growth in IFN-gamma-treated host cells; stronger effect = lower value; activity change, negative = inhibition, % (concentration not given with the values); 69,000 tested, 3.8% active; AID 1259416, 2018; in the data active means activity change below about -70%, passing the limit was not always enough;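 further: host cells are HeLa cells infected with Toxoplasma gondii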
Numbers without * were called inactive; ! = not confirmed by another sample.

For Cc1nc(CN2CCN(S(=O)(=O)NCc3ccccc3)CC2)no1 the results were Tgondii IFNg -1.
For COc1ccc2c(c1)OCC(CN(Cc1ccccn1)CC1CCCO1)=C2 (centres undefined) the results were Tgondii IFNg 29.
`CSc1ccc(C2c3[nH]c4ccccc4c3CCN2C(=O)CCc2ccccc2)cc1` (centres undefined) gave Tgondii IFNg -61.
For O=C(Cn1c(=O)cc(C(=O)N2CCCCC2)c2ccccc21)Nc1ccc2c(c1)OCO2 the results were Tgondii IFNg -54.
`CCc1ccn2cc(-c3cc(-c4ccccc4)no3)nc2c1` gave Tgondii IFNg -81*.
For CC1=CC(C)C(COC(=O)NC2CCCCC2)(COC(=O)NC2CCCCC2)C(C)C1 (centres undefined) the results were Tgondii IFNg -101*.
c1cncc(-c2[nH]c3ncccc3c2CN2CCSCC2)c1 was read as Tgondii IFNg -34.
COc1cccc(C2CCCCN2S(=O)(=O)c2c(C)noc2C)c1 (centres undefined) was read as Tgondii IFNg -3.
Cn1cnnc1C1CCN(C(=O)c2ccccc2C2CCNC2)CC1 (centres undefined) was read as Tgondii IFNg 5.
Screening C=C[C@H]1CN2CC[C@H]1C[C@@H]2[C@@H](O)c1ccnc2ccc(OC)cc12 returned Tgondii IFNg -88*!.
Screening COC(=O)c1ccc(C)cc1NC(=O)Nc1ccc(-c2nc(-c3ccc(C)cc3C)co2)cc1 returned Tgondii IFNg -32.
`C[C@@H]1CCCCO[C@@H](CN(C)Cc2ccc(Cl)c(Cl)c2)[C@H](C)CN([C@H](C)CO)C(=O)c2cc(NS(=O)(=O)c3cccs3)ccc2O1` gave Tgondii IFNg -54.
`Cc1ccc(S(=O)(=O)N(C)c2cncc(C(=O)N3CCCCCC3)c2)cc1` gave Tgondii IFNg -11.
For Cc1ccc2c(c1)C(=O)NC1(CCN(C(=O)Cc3ccc(Cl)cc3)CC1)N2C the results were Tgondii IFNg -24.
`CCc1cnc(C)nc1N1CCN(Cc2ccc3c(c2)OCO3)C(=O)C1` gave Tgondii IFNg -85*.
`COc1ccc(-c2nc(C)c(CCNS(=O)(=O)c3ccc4ccccc4c3)s2)cc1OC` gave Tgondii IFNg -29.
`Cc1ccc2[nH]c(=O)c(Cc3ccccc3)c(O)c2c1` gave Tgondii IFNg 10.
For CC1CCCCN1CCNC(=O)c1csc(-c2ccc(N3CCCC3)nc2)n1 (centres undefined) the results were Tgondii IFNg -46.
For CCOc1ccccc1NC(=O)c1nc(Nc2ccc(Cl)cc2)c2ccccc2n1 the results were Tgondii IFNg -64.
Screening Nc1[nH]nc2nnc(-c3c(-c4ccccc4)nn4ccccc34)cc12 returned Tgondii IFNg -45.
`CSc1ccc(C2c3[nH]c4ccccc4c3CCN2C(=O)c2cccc(F)c2)cc1` (centres undefined) gave Tgondii IFNg 15.
Screening CCn1ccnc1CN1CCC(O)(c2cccc(C(F)(F)F)c2)CC1 returned Tgondii IFNg 1.
Oc1c(Cl)c2nc3ccccc3nc2c2ccccc12 was read as Tgondii IFNg -105*.
Screening O=C(O)c1[nH]ncc1CN1CCC(c2[nH]ncc2-c2cccc(F)c2)CC1 returned Tgondii IFNg -19.
Screening Cc1oncc1C(=O)N1Cc2nnn(C)c2C(COCCN(C)C)C1 (centres undefined) returned Tgondii IFNg -13.
Cc1oc(-c2ccc(C(=O)NCc3cccs3)cc2)nc1CN1CCN(c2ccccc2)CC1 was read as Tgondii IFNg -57.
Screening CCCN(CC#Cc1ccccc1)C(=O)c1cccn1C returned Tgondii IFNg 64.
C=CCOc1ccc2c(=O)cc(C(=O)OCC)oc2c1CCC was read as Tgondii IFNg -3.
For Fc1ccc([C@@H]2CCNC[C@H]2COc2ccc3c(c2)OCO3)cc1 the results were Tgondii IFNg -35.
`COc1cc(/C=C/C(=O)N2CCN(CC(=O)N3CCCC3)CC2)cc(OC)c1OC` gave Tgondii IFNg 13.
Screening Cc1cc(-c2ccccc2CO)ccc1NC(=O)c1cccnc1 returned Tgondii IFNg -28.
CCN(CC)c1ncnc2c1cnn2CC(=O)NCc1ccc(F)cc1F was read as Tgondii IFNg -104*.
For CC(C)C1CN(C(=O)CCn2cnnc2)CCC(=O)N1CC1CC1 (centres undefined) the results were Tgondii IFNg 10.
Screening CCCCCN1CC2CN(C(=O)Nc3ccccc3)CC2C1 (centres undefined) returned Tgondii IFNg 1.
For Cc1ccc(NC(=O)Cc2c(C)[nH]c3c(C)cc(C)cc23)c(-c2cc(C)[nH]n2)c1 the results were Tgondii IFNg 9.
Screening CCOCC(=O)N1CCC(c2ccn(CC(=O)N(C)C)n2)c2ccccc21 (centres undefined) returned Tgondii IFNg 2.
COc1cccc(CN2CCCC(c3ccc4c(NCc5cccc(C)n5)n[nH]c4n3)C2)c1 (centres undefined) was read as Tgondii IFNg -83*.
For Cc1ccc2[nH]c(=O)c(-c3nc(-c4ccc(Br)cc4)no3)c(O)c2c1 the results were Tgondii IFNg 56.
COC(=O)C1=C(C)NC(C)=C(C(=O)OCCN2CCN(C(c3ccccc3)c3ccccc3)CC2)C1c1cccc([N+](=O)[O-])c1 (centres undefined) was read as Tgondii IFNg -84*!.

Assay outcomes deposited in PubChem BioAssay by Broad Institute.
